# From PubChem BioAssay (Tox21)
# Inconclusive results are not listed. Entries that show only a call come without a potency. Active and inactive are the calls of the source. Calls come from the whole dose curve; as a rule, active = well fitted cell-killing curve with a large enough effect in the repeat runs; inconclusive = weak or mixed curves, or effect the other way; inactive = flat fitted curve, though single readings scatter.
# Assay: cAMP Responsive Elements (CRE) small molecule antagonists, cell-based qHTS assay: qHTS cell viability counter screen (AID 2060913); note: nearly all actives have a fitted effect of over 40% in size
# Conditions: CRE-bla HEK293T viability, CellTiter-Glo luminescence, 5 h; series mostly up to 92.4 µM
# Summary of the method: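 Cytotoxicity counter screen multiplexed with the CRE-bla antagonist read: HEK293T cells in DMEM with dialyzed FBS and 25 mM HEPES were treated 3 hrs under 0.25 uM final NKH477, then viability measured by CellTiter-Glo luminescence.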
row,Compound,Potency
1,Clc1cccc(Cl)c1NC1=NCCN1,inactive
2,CCOC(=O)Cn1cccc1-c1nc(-c2ccc(OC)cc2)c(-c2ccc(OC)cc2)s1,inactive
3,Cc1ccc(C=O)s1,inactive
4,CC(C)=CCCC(C)CCO (stereo not given),inactive
5,CC(C)(C)c1ccc(CCC=O)cc1,inactive
6,CC1=CC2C3CC(C=C3C)C2C1 (stereo not given),inactive
7,O=C1NS(=O)(=O)c2ccccc21,inactive
8,CN(C)CCCN1c2ccccc2Sc2ccccc21,inactive
9,CC(=O)Oc1ccc(C2(c3ccc(OC(C)=O)cc3)C(=O)Nc3ccccc32)cc1,inactive
10,CC(C)(C)OCC1CO1 (stereo not given),inactive
11,CC(=O)[C@H]1CC[C@H]2[C@@H]3C[C@H](C)C4=CC(=O)CC[C@]4(C)[C@H]3[C@@H](O)C[C@]12C,inactive
12,CC1=CC(C)(C)Nc2ccccc21,inactive
13,N#Cc1cscn1,inactive
14,CC(=O)C(=O)O,inactive
15,Cc1cccc(OCCOc2cccc(C)c2)c1,inactive
16,CCOC(=O)c1ccc(O)cc1,inactive
17,CN(C)CCCSc1ccccc1NC(=O)/C=C/c1ccccc1,inactive
18,CCCCCCCCC(CCCCCC)C(=O)O (stereo not given),inactive
19,COC(=O)C(C)(C)C,inactive
20,CCCCN(CCCC)CCC(O)c1cc2c(Cl)cc(Cl)cc2c2cc(C(F)(F)F)ccc12 (stereo not given),inactive

row,Compound,Potency
1,CCCCCCCCCCCCCCCBr,inactive
2,CN(C)c1ccc2nc3ccc(=[N+](C)C)cc-3sc2c1,inactive
3,Cc1ccc(OC(=O)c2ccccc2O)cc1,inactive
4,CC(C)O.CC(C)O.CCOC(=O)/C=C(\C)O.CCOC(=O)/C=C(\C)O.[Ti],inactive
5,Nc1ccc(S(=O)(=O)O)c(N)c1,inactive
6,C[C@@H](O)[C@H]1C(=O)N2C(C(=O)O)=C(SCCN=CN)C[C@H]12,inactive
7,O=C1O[C@@H]2[C@@H](O)[C@H](O)O[C@@H]2[C@H]1O,inactive
8,Cc1ccc(C2OC[C@@H]3OC(c4ccc(C)cc4)O[C@H]([C@H](O)CO)[C@@H]3O2)cc1 (stereo not given in full),inactive
9,Clc1ccccc1CN1CCc2sccc2C1,inactive
10,NC(N)=NC(=O)c1nc(Cl)c(N)nc1N,inactive
11,C=COCCCCO,inactive
12,CC(c1cc(C(C)(C)C)cc(C(C)(C)C)c1O)c1cc(C(C)(C)C)cc(C(C)(C)C)c1O,inactive
13,Cc1cccc(O)c1N,inactive
14,CCOC(=O)OC(=O)OCC,inactive
15,CC(C)(C)CC(=O)OCC(=O)[C@@]1(O)CC[C@H]2[C@@H]3CCC4=CC(=O)C=C[C@]4(C)[C@H]3[C@@H](O)C[C@@]21C,inactive
16,O=C(Cn1ccnc1[N+](=O)[O-])NCCO,inactive
17,CCC(O)CO (stereo not given),inactive
18,Cc1c(F)cc2c(=O)c(C(=O)O)cn3c2c1CCC3C (stereo not given),inactive
19,CCOC(=O)C(C)Oc1ccc(Oc2cnc3cc(Cl)ccc3n2)cc1 (stereo not given),inactive
20,COC(=O)N/N=C/c1c[n+]([O-])c2ccccc2[n+]1[O-],inactive
